Test in all cases: log2 fold change of tryptic peptide abundance, ligand vs vehicle (limited proteolysis) (log2 ratio); higher = more trypsin-susceptible (destabilized)
One experiment deals with T1, UniProt P02918.
T1 sequence (whole entry): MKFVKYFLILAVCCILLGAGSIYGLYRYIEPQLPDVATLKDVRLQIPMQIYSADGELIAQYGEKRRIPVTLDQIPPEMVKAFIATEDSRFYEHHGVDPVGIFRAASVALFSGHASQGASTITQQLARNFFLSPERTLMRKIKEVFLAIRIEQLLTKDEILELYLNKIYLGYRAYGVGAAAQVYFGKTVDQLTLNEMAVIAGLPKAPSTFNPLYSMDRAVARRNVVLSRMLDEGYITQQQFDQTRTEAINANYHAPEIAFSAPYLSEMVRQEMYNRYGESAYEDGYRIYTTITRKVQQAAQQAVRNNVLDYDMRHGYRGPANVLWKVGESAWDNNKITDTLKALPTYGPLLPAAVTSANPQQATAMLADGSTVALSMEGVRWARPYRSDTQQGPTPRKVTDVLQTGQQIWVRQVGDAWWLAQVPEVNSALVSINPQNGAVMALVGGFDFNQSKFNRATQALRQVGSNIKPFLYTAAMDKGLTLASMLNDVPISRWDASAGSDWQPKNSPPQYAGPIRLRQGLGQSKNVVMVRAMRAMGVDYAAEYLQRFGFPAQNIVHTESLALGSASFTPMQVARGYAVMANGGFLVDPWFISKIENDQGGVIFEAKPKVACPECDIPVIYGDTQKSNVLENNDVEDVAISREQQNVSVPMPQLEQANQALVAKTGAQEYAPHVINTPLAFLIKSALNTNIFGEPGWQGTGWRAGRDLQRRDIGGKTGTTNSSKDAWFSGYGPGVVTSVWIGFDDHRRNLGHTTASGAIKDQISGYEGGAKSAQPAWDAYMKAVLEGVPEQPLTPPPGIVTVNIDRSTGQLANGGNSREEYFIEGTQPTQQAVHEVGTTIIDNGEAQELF
Particulars: peptide sequence: NSPPQYAGPIR; peptide start residue: 506; ligand concentration: 10 uM; sample: E. coli crude lysate.

For another experiment, the target named is T2, UniProt P02919.
T2 sequence (whole entry): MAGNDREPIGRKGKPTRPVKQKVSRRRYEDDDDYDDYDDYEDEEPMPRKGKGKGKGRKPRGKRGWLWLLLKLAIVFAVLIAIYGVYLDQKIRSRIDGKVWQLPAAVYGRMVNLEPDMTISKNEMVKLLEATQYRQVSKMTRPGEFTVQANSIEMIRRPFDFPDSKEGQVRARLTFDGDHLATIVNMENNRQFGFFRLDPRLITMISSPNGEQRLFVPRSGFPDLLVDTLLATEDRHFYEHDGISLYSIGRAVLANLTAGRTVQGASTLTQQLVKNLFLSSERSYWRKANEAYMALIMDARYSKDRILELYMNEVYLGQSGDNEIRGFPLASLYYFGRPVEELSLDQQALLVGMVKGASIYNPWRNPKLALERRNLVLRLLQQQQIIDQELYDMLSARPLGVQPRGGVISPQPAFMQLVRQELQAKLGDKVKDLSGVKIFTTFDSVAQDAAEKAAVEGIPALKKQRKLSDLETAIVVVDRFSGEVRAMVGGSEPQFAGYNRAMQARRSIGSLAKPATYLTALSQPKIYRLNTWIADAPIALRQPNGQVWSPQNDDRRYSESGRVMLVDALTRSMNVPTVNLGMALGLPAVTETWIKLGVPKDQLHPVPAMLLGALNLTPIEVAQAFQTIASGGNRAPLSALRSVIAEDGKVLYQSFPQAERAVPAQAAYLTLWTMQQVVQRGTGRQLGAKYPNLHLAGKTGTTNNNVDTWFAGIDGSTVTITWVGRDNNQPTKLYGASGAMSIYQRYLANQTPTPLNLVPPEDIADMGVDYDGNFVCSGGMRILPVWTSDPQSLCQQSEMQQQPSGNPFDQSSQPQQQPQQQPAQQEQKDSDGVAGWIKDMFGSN
The settings on record: peptide sequence: QPNGQVWSPQNDDRR; peptide start residue: 542; ligand concentration: 10 uM; sample: E. coli crude lysate.

Another experiment deals with UniProt P24228. Particulars: peptide sequence: AGLHQAGVDGK; peptide start residue: 403; ligand concentration: 10 uM; sample: E. coli crude lysate.
Chain of UniProt P24228 (P24228 whole entry): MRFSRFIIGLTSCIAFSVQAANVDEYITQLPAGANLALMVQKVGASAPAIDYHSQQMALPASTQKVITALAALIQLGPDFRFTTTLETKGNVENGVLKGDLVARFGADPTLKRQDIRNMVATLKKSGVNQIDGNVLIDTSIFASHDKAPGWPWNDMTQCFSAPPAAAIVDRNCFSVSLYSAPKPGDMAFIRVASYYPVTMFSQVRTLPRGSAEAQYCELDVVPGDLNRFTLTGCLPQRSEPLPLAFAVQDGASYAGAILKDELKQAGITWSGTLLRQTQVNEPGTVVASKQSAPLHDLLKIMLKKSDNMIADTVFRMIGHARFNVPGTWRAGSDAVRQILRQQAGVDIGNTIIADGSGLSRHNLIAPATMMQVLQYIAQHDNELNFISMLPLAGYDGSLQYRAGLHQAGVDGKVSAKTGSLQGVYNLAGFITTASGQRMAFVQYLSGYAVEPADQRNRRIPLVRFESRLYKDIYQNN
Another experiment has as its target T3, UniProt P77754.
T3 sequence (whole entry): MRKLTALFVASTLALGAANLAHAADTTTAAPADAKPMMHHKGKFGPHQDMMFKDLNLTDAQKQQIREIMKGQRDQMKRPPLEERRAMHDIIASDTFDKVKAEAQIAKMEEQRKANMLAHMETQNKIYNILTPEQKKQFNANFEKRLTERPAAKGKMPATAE
The settings on record: peptide sequence: DLNLTDAQK; peptide start residue: 54; ligand concentration: 10 uM; sample: E. coli crude lysate.

On to `CC1(C)S[C@@H]2[C@H](NC(=O)[C@H](N)c3ccccc3)C(=O)N2[C@H]1C(=O)O` [ampicillin], for which the log2 fold change was -1.56 with UniProt P02918, 1.86 in the experiment with UniProt P02919, -3.07 with UniProt P24228 and -0.675 in the experiment with UniProt P77754.

For the origin of these results see the supplement of paper PMC12819154, “High-throughput peptide-centric local stability assay extends protein–ligand identification to membrane proteins, tissues and bacteria” (Nature Structural & Molecular Biology, 2025).
